The campaign covered roughly 69,000 compounds. About 8,600 (12%) showed an effect of 50% or more. Shown is part of a subset that was picked to be rich in strong results.
test system: Plasmodium berghei; assay: Screen against P. berghei liver stage (PbLuc), transformed with Luciferase, at 10uM; format: functional, HepG2; settings: tested at 10 uM

Row | SMILES | INHIBITION
1 | CCN1CCC2(CC1)CN(C(=O)c1cccnc1)c1ccc(Cl)cc12 | 60.2%
2 | Cc1cc(S(=O)(=O)N2C[C@H](C3CC3)[C@@H](N)C2)c(C)s1 | 1.71%
3 | CN1CCN(Cc2ccccc2CNC(=O)c2ccc(Br)cc2F)CC1 | 30.8%
4 | c1ccc(Cn2cc3c(n2)C(CNCC2CCOCC2)OCC3)nc1 (stereo unspecified) | -7.7%
5 | CC(C)N(C)S(=O)(=O)c1ccc2c(c1)CCN(C(=O)c1cscn1)C2 | 65.2%
6 | CNC(=O)NC(=O)CCN1CCOC(c2ccc(Br)cc2)C1 (stereo unspecified) | -65.1%
7 | NCCc1cccc(CN2CCN(c3cccc(Cl)c3)C(=O)C2)c1 | 50.5%
8 | N#Cc1cccc(CN2C[C@@H]3CN(c4ncccn4)C[C@@H]3C2)c1 | 8.66%
9 | COc1ccc(Cn2cc(C(=O)N(C)CCN(C)C)nn2)cc1 | 28.5%
10 | Cn1cnc2c1CCN(Cc1cccc(C(=O)N3CCCCC3)c1)C2 | -40.01%
11 | COc1nccc(N2CC[C@H](CO)[C@@H](O)C2)c1C#N | -9.02%
12 | Fc1cnc(N2C[C@@H]3COC[C@]3(COc3ccccn3)C2)nc1 | 43.1%
13 | CN1CCN(c2cccc(Cl)c2CNCCS(C)(=O)=O)CC1 | 19.9%
14 | O=C(Cc1ccsc1)N1CCCC(CNS(=O)(=O)Cc2ccccc2)C1 (stereo unspecified) | 34.6%
15 | Fc1cccc(-c2nc(CN3CCCC3Cn3cccn3)co2)c1 (stereo unspecified) | -14.6%
16 | NCc1n[nH]c(-c2ccc(Br)cc2)n1 | -34.4%
17 | CCn1ncc2c1CCCC2NCc1cccc2c1OCCCO2 (stereo unspecified) | 40%
18 | O=C(C[C@@H]1COC[C@H]2CN(CC3CC3)C[C@@H]12)NCc1cccnc1 | 53.4%
19 | COC(=O)c1sccc1NC(=O)C1CCCN1C(=O)c1ccco1 (stereo unspecified) | -62.2%
20 | Cn1cc(C(=O)N2CCCC(Cc3cncc4ccccc34)C2)cn1 (stereo unspecified) | 3.91%
21 | O=C(O)COCC(=O)NC1CC2(CCCCC2)Oc2ccccc21 (stereo unspecified) | 3.91%
22 | O=C(c1cccc2c1OCCO2)N1CCCC1c1noc(C2CC2)n1 (stereo unspecified) | 2.3%

Row | SMILES | INHIBITION
23 | O=C(c1ccc(Cl)cc1)N1CCn2c(nn(-c3ccncc3)c2=O)C1 | 49.9%
24 | CC(C)(C)c1n[nH]c(C2CN(CCc3cccs3)CCO2)n1 (stereo unspecified) | 37.3%
25 | Cc1cccn2cc(C[S+]([O-])Cc3noc(C(C)C)n3)nc12 (stereo unspecified) | -9.51%
26 | CCOCc1ccc(CNC(=O)N2CCC(C(N)=O)C2)cc1 (stereo unspecified) | 25.6%
27 | CCOCCCn1c(NC(=O)c2scnc2C)nc2ccccc21 | 69.8%
28 | CCNC(=O)N1CCC(NC(=O)NCCc2cc(F)cc(F)c2)C1 (stereo unspecified) | 57.3%
29 | CO[C@@H]1CC[C@@H](NC(=O)c2ccc(OCCN3CCCC3)cc2)[C@H]1O | 34.25%
30 | CC(C)Nc1nc(N2CCCC2)nc2c1CN(c1ncc(F)cn1)CC2 | 65.8%
31 | O=c1c2c[nH]c(N3CCOCC3)nc-2cn1-c1ccc2c(c1)OCO2 | -21.5%
32 | CCn1ncc2c1CCCC2NCC1=Cc2ccccc2OC1 (stereo unspecified) | 63.9%
33 | Cc1csc(N2CCCN(C(=O)c3cccs3)CC2)n1 | 29.2%
34 | OC(CNCCn1cccn1)c1ccc(Br)cc1 (stereo unspecified) | 25.6%
35 | Cc1[nH]c(=O)[nH]c(=O)c1CN1CCCC(CCc2ccccc2F)C1 (stereo unspecified) | 19.7%
36 | COc1ccccc1C(=O)N1CC(=O)N(C2CCCCC2)CC(O)C1 (stereo unspecified) | 50.2%
37 | CN(Cc1ccsc1)C(=O)Nc1ccc(N(C)C)nc1 | 33.8%
38 | CN1CC(=O)N(c2ccsc2)CC12CCN(C(=O)c1ccc[nH]1)C2 (stereo unspecified) | 15.9%
39 | COc1ccccc1CNC(Cc1cccs1)c1nc(C)cs1 (stereo unspecified) | 47.2%
40 | CCOc1ccccc1CNC1CCCN(Cc2noc(C)n2)C1 (stereo unspecified) | 21.5%
41 | CC(C)(C)c1n[nH]cc1CNC1CCC(OCC(F)(F)F)CC1 (stereo unspecified) | -18.5%
42 | Cc1nc(CN2CCOCC3(CCN(c4ncccn4)CC3)C2)cs1 | 27.6%
43 | Cc1cc(NC(C)Cc2cccnc2)n2nccc2n1 (stereo unspecified) | 23%
44 | CCc1nc(C2CCCN2C(=O)c2ccc3c(c2)[nH]c(=O)n3C)no1 (stereo unspecified) | -21.7%

Row | SMILES | INHIBITION
45 | CCCc1nc(N2CCCC3(CCNC3)C2)c2cnn(C)c2n1 (stereo unspecified) | 47.1%
46 | CC(C)C1CN(C(=O)c2cccs2)CCS1 (stereo unspecified) | 29.5%
47 | Cc1cc(C)n(-c2cncc(N3CCN(C(=O)CN(C)C)CC3)n2)n1 | 52.6%
48 | O=C(Nc1ccc2c(ccn2CCN2CCOCC2)c1)c1ccncc1 | -35.8%
49 | CCS(=O)(=O)N1C[C@@H](c2ccccc2)[C@@]2(CCNC2=O)C1 | 48.4%
50 | Cc1nc(CN2CCN(C(=O)c3ccnc(N(C)C)c3)CC2)cs1 | 43.2%
51 | CNC(=O)CN(C(=O)c1ccccc1)[C@H]1C[C@H]2CCOC[C@H]2C1 | 8.61%
52 | COCCN(C)C(=O)c1ccccc1-n1cc(CN(C)C)cn1 | -29.8%
53 | Cc1nn(C)c2nc(N3CCCCC3c3ccc(F)cc3)sc12 (stereo unspecified) | -11.6%
54 | CN(C)C(=O)COCC1CN(Cc2ccco2)Cc2ncn(C)c21 (stereo unspecified) | 39.5%
55 | Cc1nc(CN2CCC(N3CCN(C)C3=O)CC2)no1 | 11.2%
56 | O=C1CCC2(CCOC2)CN1Cc1ccc2nsnc2c1 (stereo unspecified) | 16.8%
57 | O=C(CCCc1cn[nH]c1)N1C[C@@H](CN2CCCCCC2)[C@@H](CO)C1 | 52.2%
58 | Cc1ccc(C(=O)N(C)Cc2cc(Br)cs2)c(=O)[nH]1 | 15%
59 | CC(=O)N(Cc1ncc(C)o1)C1CCN(Cc2cccnc2)C1 (stereo unspecified) | 31.9%
60 | CN1CCc2c(c(COc3cncnc3)nn2CC2CC2)C1 | 24.6%
61 | CCOCC(O)CN1CCN(C(=O)c2ccc3c(c2)COC3)CC1 (stereo unspecified) | 29.7%
62 | Cc1ccc(N2CCO[C@H]3CN(Cc4cc(C)on4)CC[C@H]3C2=O)cn1 | 48.6%
63 | Cn1ccc2c(C(=O)N3CC[C@@]4(O)CCCC[C@H]4C3)cccc21 | 1.62%
64 | CN(C)CC1COCCN1C(=O)c1ccccc1C(=O)c1ccccc1 (stereo unspecified) | 22.6%
65 | CCOCC1CN(C(=O)c2cnoc2C)Cc2cnn(C)c21 (stereo unspecified) | -11.2%
66 | CN(CC(=O)N(C)C1CCCCC1)Cc1nc2c(cnn2C)c(=O)[nH]1 | 55.4%

Row | SMILES | INHIBITION
67 | CC(CO)(NCc1noc(Cc2ccccc2)n1)C1CCCCC1 (stereo unspecified) | -1.7%
68 | CCn1ncc2[nH]c(-c3cc4c(cc3OC)OCO4)nc21 | -7.2%
69 | O=C(NCCn1nc(C2CCNC2)c2cccnc21)C1CC1 (stereo unspecified) | 13.5%
70 | CCOCCNC(=O)C(CCSC)NC(=O)c1ccc2ccccc2n1 (stereo unspecified) | 60.8%
71 | c1ccc(-c2nc(CCNCc3ccccn3)co2)cc1 | 34.4%
72 | COc1cccc(-c2ccc3nc(C4CCN(C(C)=O)CC4)nn3c2)c1 | 56.4%
73 | COCCN1CCC(c2cncc(-c3cccc(Cl)c3)n2)CC1 | -5.71%
74 | CCCS(=O)(=O)N1CCN(c2cc(-n3cnc(C)c3C)ncn2)CC1 | 27.2%
75 | C[C@@H]1C[C@H](C(F)(F)F)n2nc(C3CCN(C(=O)C(C)(C)C)CC3)cc2N1 | 8.72%
76 | O=C1COC2(CCN(Cc3nccs3)CC2)CN1c1ccccc1 | 35.6%
77 | CCOc1ccc(CNCC(O)c2ccccc2)cc1Cl (stereo unspecified) | 59.5%
78 | Cn1cc(-c2nc(CN3CCN(c4nccs4)CC3)cs2)cn1 | 42.7%
79 | CC(C)(C)n1cc(C(=O)N2CCN(Cc3ccccc3F)CC2)cn1 | 71.4%
80 | CCC(C(=O)NC1CCCCC1)n1ccc2ncccc2c1=O (stereo unspecified) | -4.12%
81 | CS(=O)(=O)NCc1nnc2n1CCN(Cc1cccnc1)C2 | 45.1%
82 | Cc1cccc(CN2CC[C@@H]3[C@@H](CO[C@H]3CNc3ncccn3)C2)n1 | 18.4%
83 | CC(C)N(C)Cc1cnc2n1CCN(CCc1ccccc1)C2 | 8.47%
84 | CN(C)C(=O)COC[C@@H]1CC[C@H]2[C@H](CCN2c2ncccn2)O1 | 0.542%
85 | CN(C)CC1CSCCCN1C(=O)c1ccc(-n2cccc2)cc1 (stereo unspecified) | 35.8%
86 | O=C(Cc1ccccn1)N1CCN2C[C@H](Oc3cccc(F)c3)C[C@H]2C1 | 33%
87 | O=C(O)c1cc2c(nc1N1CCOCC1)CCN(C1CCOC1)CC2 (stereo unspecified) | -12.1%
88 | Cn1ncc2c1NC(=O)CC2c1cccs1 (stereo unspecified) | -3.77%

Row | SMILES | INHIBITION
89 | Cc1ccc(N2CC3(COCCN(Cc4ccccn4)C3)OCC2=O)s1 (stereo unspecified) | 60.1%
90 | NC(=O)c1cn[nH]c1C1CCCN1C(=O)COc1ccccc1 (stereo unspecified) | 52.7%
91 | CCN1CCN(C2CCN(Cc3ncc(C(C)(C)C)o3)CC2)C1=O | 42%
92 | CCCNC(=O)C1CCN(Cc2csc(C(C)C)n2)CC1 | 42%
93 | O=C(CCN1CCCCO1)N1CCC(CO)(Cc2ccccc2)CC1 | -9.44%
94 | CCOc1cccc(CSC(C)c2nc(C)no2)n1 (stereo unspecified) | -10.8%
95 | Cc1cc(C)n(CNc2nonc2C(N)=O)n1 | 44.1%
96 | CCN(c1ccc(C(=O)NCCN2CCOCC2)cc1)S(=O)(=O)CC | 34.2%
97 | COc1cccc(OCC2CCCN(C(C)=O)C2)c1 (stereo unspecified) | -20.9%
98 | CS(=O)(=O)N1CCC(NC(=O)COc2ccc(Cl)cc2)CC1 | -61.4%
99 | CCn1cc(C2CCN(Cc3ccnc(N(C)C)c3)CC2)cn1 | 66.7%
100 | COCCC1CCN([C@@H]2c3ccccc3C3(CCNCC3)[C@H]2O)CC1 | 11.6%
101 | CN(C)CCNC(=O)c1ccccc1NC(=O)c1cc(Cl)ccc1Cl | 44.4%
102 | C[C@@H]1CN(CCOc2ccc(F)cc2)CC[C@@]1(O)C1CCOCC1 | 28.8%
103 | Cc1nc2c(NCC(C)N(C)c3ccccc3)ncnc2o1 (stereo unspecified) | 67.7%
104 | CCOc1ccccc1OC1CCN(C(=O)c2[nH]nc(C)c2Br)CC1 | 2.97%
105 | Cc1noc(C)c1CS(=O)(=O)C(C)C(=O)N(C)c1ccccc1 (stereo unspecified) | 11.5%
106 | O=C(CCn1ccc2ccc(Br)cc21)NCc1ccc(C(=O)O)cc1 | 15.1%
